# Results published in PubChem BioAssay (Tox21).
# Records with an inconclusive call do not appear. Unmarked numbers belong to inactive results. Calls of active or inactive are those of the source. Calls follow the shape of the full dose curve.
# Biological target: Peroxisome proliferator-activated receptor delta (Homo sapiens) (UniProt Q03181)
# Assay: qHTS assay to identify small molecule agonists of the peroxisome proliferator-activated receptor delta (PPARd) signaling pathway (AID 743212)
# Conditions: HEK293H PPARd-UAS-bla, beta-lactamase FRET ratio, 17 h; series mostly up to 62.6 µM; activation: at the top concentration
# Description: U.S. Tox21 Program National Center for Advancing Translational Sciences [NCATS] NIH Chemical Genomics Center [NCGC] U.S. Environmental Protection Agency [EPA] National Institutes of Environmental Health Sciences [NIEHS] National Toxicology Program [NTP] U.S. Food and Drug Administration [FDA] Tox21 Assay Overview: The peroxisome proliferator-activated receptors (PPARs) are lipid-activated transcription factors of the nuclear receptor superfamily with three distinct subtypes namely PPAR alpha, PPAR delta (PPARd) and PPAR gamma. All these subtypes heterodimerizes with Retinoid X receptor (RXR) and have different physiological functions. […] To identify the compounds that activate PPAR-delta signaling, GeneBLAzer PPAR delta UAS-bla HEK293H cell line (Invitrogen, Carlsbad, CA, USA) containing a beta-lactamase reporter gene under the control of an Upstream Activator Sequence (UAS) was used to screen the Tox21 compound library.
# Tox21 Assay Protocol Summary: PPARd-bla cells were dispensed at 3000 cells/6uL/well in 1536-well black wall/clear bottom plates using a Multidrop Combi (Thermo Fisher Scientific, Waltham, MA) dispenser. After the assay plates were incubated at 37 C and 5% CO2 for 5 h, 23 nL of compounds dissolved in DMSO, positive controls or DMSO only was transferred to the assay plate by a Pintool station (Kalypsys, San Diego, CA). The assay plates were incubated at 37C for 17 h. After 1 uL of LiveBLAzerTM B/G FRET substrate was added using a Bioraptr Flying Reagent Dispenser (FRD) workstation (Beckman Coulter, Indianapolis, IN, USA), the plates were incubated at room temperature for 2 h, and fluorescence intensity was measured by an Envision plate reader (PerkinElmer, Shelton, CT).
# % is scaled to controls: 0 for no effect and ±100 for the full control effect.
# Sequence of Peroxisome proliferator-activated receptor delta (Homo sapiens) (Q03181 whole entry, looked up): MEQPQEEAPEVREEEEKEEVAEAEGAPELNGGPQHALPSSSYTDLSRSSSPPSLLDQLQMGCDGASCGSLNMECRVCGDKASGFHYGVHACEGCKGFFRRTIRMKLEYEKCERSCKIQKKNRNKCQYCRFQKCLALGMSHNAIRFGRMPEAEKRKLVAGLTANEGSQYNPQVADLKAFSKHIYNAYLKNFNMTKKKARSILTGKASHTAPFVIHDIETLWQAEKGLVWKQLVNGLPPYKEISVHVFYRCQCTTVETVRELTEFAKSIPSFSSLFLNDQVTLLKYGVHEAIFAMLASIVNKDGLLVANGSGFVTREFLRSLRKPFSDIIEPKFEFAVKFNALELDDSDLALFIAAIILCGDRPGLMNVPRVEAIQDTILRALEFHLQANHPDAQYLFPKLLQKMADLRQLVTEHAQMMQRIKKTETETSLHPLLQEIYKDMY
SMILES,outcome,activation
CC(=O)Oc1c(C)c(C)c2c(c1C)CC[C@@](C)(CCC[C@H](C)CCC[C@H](C)CCCC(C)C)O2,inactive,–
IC(I)I,inactive,–
CC1(C)C(C=C(Cl)Cl)C1C(=O)OCc1cccc(Oc2ccccc2)c1 (stereo not given),inactive,–
Oc1c(Cl)ccc(Cl)c1Cl,inactive,–
O=C1OC2(c3ccccc31)c1cc(I)c(O)c(I)c1Oc1c2cc(I)c(O)c1I,inactive,–
CC1=CC(C)(C)Nc2ccccc21,inactive,–
COC(=O)c1ccc(C)cc1,inactive,–
C1CN(SSN2CCOCC2)CCO1,–,-5.91%
CCCN1C=CN(C)C1,inactive,–
C=CN1CCCC1=O,inactive,–
Nc1ccc2c(c1)C(=O)c1ccccc1C2=O,inactive,–
C[N+](C)(C)CCO,inactive,–
COC(=O)CC(=O)OC,inactive,–
CC/C=C\C/C=C\C/C=C\CCCCCCCC(=O)O,–,3.08%
C=CCCCCCCCCCC,inactive,–
c1ccc2c(c1)ccc1cc3c(ccc4ccccc43)cc12,–,-1.32%
O=C1CCc2ccccc2O1,inactive,–
CC(=O)Nc1ccc2c(c1)Cc1cc(NC(C)=O)ccc1-2,inactive,–
CC(C)(Oc1ccc(Cl)cc1)C(=O)O,inactive,–
C=C[C@H]1CN2CC[C@H]1C[C@@H]2[C@@H](O)c1ccnc2ccc(OC)cc12,–,-6.98%

SMILES,outcome,activation
CC(C)[N+](C)(CCOC(=O)C1c2ccccc2Oc2ccccc21)C(C)C,inactive,–
c1ccc2ncccc2c1,inactive,–
CC(=O)[C@@]1(O)CC[C@H]2[C@@H]3C[C@H](C)C4=CC(=O)C=C[C@]4(C)[C@@]3(F)[C@@H](O)C[C@@]21C,inactive,–
Nc1ccc(N)c(Cl)c1,inactive,–
CCOC(=O)C(C)Oc1ccc(Oc2cnc3cc(Cl)ccc3n2)cc1 (stereo not given),–,-7.55%
CCCCCCCCCCCCCO,inactive,–
CN(C)/N=N/c1nc[nH]c1C(N)=O,inactive,–
CCCCCCC(C)O (stereo not given),inactive,–
NCCOCCO,inactive,–
CC(=O)Oc1ccc(C(c2ccc(OC(C)=O)cc2)c2ccccn2)cc1,–,-0.565%
CCC/C=C/C=O,inactive,–
C=C[Si](OCCOC)(OCCOC)OCCOC,inactive,–
Cc1ccc([N+](=O)[O-])c(C)c1,inactive,–
O=C(O)COCCN1CCN(C(c2ccccc2)c2ccc(Cl)cc2)CC1 (stereo not given),inactive,–
O=C(O)c1ccc(O)cc1,inactive,–
Cc1ccc(/C(=C\CN2CCCC2)c2ccccn2)cc1,inactive,–
CC1(C)O[C@@H]2C[C@H]3[C@@H]4C[C@H](F)C5=CC(=O)C=C[C@]5(C)[C@@]4(F)[C@@H](O)C[C@]3(C)[C@]2(C(=O)CO)O1,inactive,–
OCCNCCO,inactive,–
Nc1cc([N+](=O)[O-])ccc1C(=O)O,inactive,–
COCCOCCOCCO,–,-0.141% [at 81.1 µM]
